A selection: hits, their analogues and other compounds. The true share with any hit is near 1%.
TRPML1 blocker – human mucolipin-1 channel inhibition. actives 0.02% (n = 390,000). activity change, negative = inhibition, % (no concentration beside the values). Q9GZU1. TRPML1-inducible cells, Ca2+ dye fluorescence, FDSS; active compounds read low; inhibition of EC80 agonist-evoked calcium signal; in the data active means activity change below about -50%; inconclusive means between about -30% and that limit;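 further: stimulus is agonist 54-4 at its EC80 concentration; on the % scale 0 is the no-effect control and ±100 the full control effect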
Target sequence (Q9GZU1 whole entry, looked up): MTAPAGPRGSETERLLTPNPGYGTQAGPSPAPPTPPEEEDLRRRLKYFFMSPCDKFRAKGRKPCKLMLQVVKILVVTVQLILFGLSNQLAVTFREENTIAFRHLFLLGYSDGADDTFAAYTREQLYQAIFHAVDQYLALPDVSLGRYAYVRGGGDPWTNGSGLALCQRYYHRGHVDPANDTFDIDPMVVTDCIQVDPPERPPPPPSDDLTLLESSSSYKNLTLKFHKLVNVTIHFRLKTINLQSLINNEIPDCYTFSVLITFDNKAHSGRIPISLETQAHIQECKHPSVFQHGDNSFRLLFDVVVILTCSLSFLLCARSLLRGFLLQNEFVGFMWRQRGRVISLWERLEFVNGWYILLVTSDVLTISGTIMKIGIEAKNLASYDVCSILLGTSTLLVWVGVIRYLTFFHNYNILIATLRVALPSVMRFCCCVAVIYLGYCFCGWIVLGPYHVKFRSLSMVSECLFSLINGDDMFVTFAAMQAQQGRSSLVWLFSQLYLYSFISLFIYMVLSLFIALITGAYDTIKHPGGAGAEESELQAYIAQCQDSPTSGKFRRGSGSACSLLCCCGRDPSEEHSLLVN
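Tet-induced TRPML1-DL cells loaded with Ca8 no-wash calcium dye were read kinetically on FDSS. Compound addition was followed by EC80 agonist 54-4 (4 uM final); inhibition was read over 110 s.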
GRP78 ERSR act – inducers of ER stress response in human glioma cells | actives 0.02% (n = 420,000) | U87-MG GRP78 promoter luciferase reporter, 16 h | Potency, µM, for inactives: at the highest dose activation, actives largely listed as activators; active means well fitted activation curve with a large enough effect; inconclusive means small, poorly fitted or top-dose-only effect; inactive means no such curve, though single readings can be large or run the other way; further: potency means the concentration at half of the fitted maximal effect; series mostly up to about 76 µM; % of control where 0% means no effect; nearly all actives have a fitted effect of over 35% in size
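Stably transfected U87-MG glioma cells carrying a GRP78-based luciferase sensor; 16 h compound incubation. Luminescence end-point read 10 min after Bright-Glo addition at room temperature.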
KCNH2 3.1 block – KCNH2 3.1 (human) potassium channel inhibition; actives 0.95% (n = 340,000); U2OS KCNH2 3.1, thallium flux FluxOr; active compounds read low; activity change, % (tested at about 1.8 µM);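 active means maximum activity change below -70%; inconclusive means maximum activity change from -70% to -50%; inactive means maximum activity change above -50%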;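 further: thallium influx rate constant from kinetic fluorescence after stimulation buffer; on the % scale 0 is the no-effect control and ±100 the full control effect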
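We transduce U2OS cells with the mutant 3.1 virus, culture them overnight, load FluxOr with Red40 quencher for 45 min, then add stimulation buffer and read kinetically for 2 min to derive a normalized rate constant.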
hERG WT inh – blocks the wildtype human KCNH2 potassium channel | Q12809 | U2OS, BacMam KCNH2, thallium flux FluxOr; active compounds read low | activity change, % at 1.84 µM | actives 0.37% (n = 340,000) | AID 720551;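 active means maximum activity change below -70%; inconclusive means maximum activity change between -70% and -50%; inactive means maximum activity change above -50%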; further: on the % scale 0 is the no-effect control and ±100 the full control effect
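U2OS cells transduced with wild-type KCNH2 virus are loaded with FluxOr dye for 45 min, and thallium flux is measured in kinetic reads before and after stimulation buffer. Rate constants are normalized to DMSO controls.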
TSG101-PTAP inh – blocks PTAP/TSG101 interaction to inhibit HIV-1 budding | Q99816 | Fluorescence polarization, FITC-PTAP peptide / Tsg101 binding | Potency, µM (highest dose often 115 µM), without a hit: at the highest dose activity change, negative = inhibition, usual class: inhibitors | 340,000 tested, under 10 active | AID 493005; active means well fitted inhibition curve with a large enough effect in the main read-out, with a control signal flat, not every such curve was filed as active; inconclusive means small, poorly fitted or top-dose-only effect, or effect the other way, or a change in a side signal; inactive means no such curve, though single readings can be large or run the other way; further: potency means the concentration at half of the fitted maximal effect; % of control where 0% means no effect
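Fluorescence polarization binding of Tsg101 binding domain (10 uM final) to FITC-labeled PTAP peptide (50 nM final) in HEPES pH 7.5 buffer with NaCl, Tween 20, EDTA, TCEP. Compounds added before peptide; binding 20 min at RT.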
TRPML1 ag – agonists of human TRPML1 channel; Q9GZU1; AID 624414; actives 0.12% (n = 410,000); activation, % (concentration not given with the values); TRPML1-expressing cells, Ca2+ dye fluorescence, FDSS; in the data active means activation above about 50%; inconclusive means mostly about 30% to 49%; further: 0% is about no effect
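In this qHTS format, compounds were pin-transferred onto Ca8-dye-loaded TRPML1-DL cells induced with Tet overnight, and intracellular Ca2+ fluorescence was recorded kinetically for 110 s after a 10 s baseline. A subsequent 4uM final 54-4 (EC80) addition followed by a second 110 s read served as the antagonist phase.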
Numbers without * were called inactive; ? = inconclusive; · = not tested or not shown.

SMILES | TRPML1 blocker | GRP78 ERSR act | KCNH2 3.1 block | hERG WT inh | TSG101-PTAP inh | TRPML1 ag
CN(C)Cc1c(C(=O)N/N=C/c2ccc(OCc3ccc(F)cc3)cc2)nnn1-c1nonc1N | -8.9 | -4.0% | -76.2* | -38.3 | -1.8% | -0.9
Cc1ccnc(NC(=O)CCC(=O)N(CC(=O)NC(C)(C)C)c2ccc(F)c(Cl)c2)c1 | 21.7 | -1.1% | -87.4* | -3.1 | -2.4% | -0.5
CCc1ccc(-c2nc(CN3CCC(C(=O)NCCN(CC)c4ccccc4)CC3)c(C)o2)cc1 | 7.6 | -6.0% | -112.4* | -31.7 | -5.9% | 0.7
CN(C1=C(NC(=O)c2ccc(Cl)cc2)C(=O)c2ccccc2C1=O)c1ccccc1 | 0.6 | 2.0% | -97.6* | -153.0* | 2.8% | 4.7
COc1ccc(S[C@@H]2C[C@@H](C(=O)Nc3ccc4nccnc4c3)N(C3Cc4ccccc4C3)C2)cc1 | · | -1.5% | · | · | · | ·
CCn1nc(C(=O)OC(C(=O)c2c[nH]c3ccccc23)c2ccccc2)c2ccccc2c1=O (stereo not drawn) | -3.8 | -1.5% | -75.6* | -2.5 | · | 1.4
CC(=O)OCC(=O)N1CCN(c2ccc([N+](=O)[O-])cc2)CC1 | -13.5 | -3.9% | 5.3 | 2.8 | 0.0% | -0.5
CN1CCN(c2ccc([N+](=O)[O-])cc2S(=O)(=O)N2CCOCC2)CC1 | 20.6 | -2.2% | 21.3 | 6.2 | -4.0% | 2.2
COCC(=O)Nc1ccc(Nc2ccccc2)cc1 | 8.9 | -5.5% | -1.8 | -3.5 | -9.2% | -1.2
O=C(CN1CCCCC1)Nc1ccccc1 | -9.8 | -2.5% | -1.0 | 0.1 | -3.9% | -0.3
O=C(Nc1ccc(F)cc1)C1CCCN1S(=O)(=O)c1cccc2nsnc12 (stereo not drawn) | -20.1 | -3.6% | 2.8 | 2.2 | 1.3% | -0.9
O=C(NCCN1Cc2ccccc2OC(c2ccsc2)C1)c1cncs1 (stereo not drawn) | · | -2.2% | · | · | · | ·
CCN(CC)CCCN(C(=O)c1ccccc1C)c1nc(-c2ccc(OC)cc2)cs1 | 0.8 | -5.4% | -1.4 | 10.9 | -5.5% | -0.6
O=C(CSc1nc2cc(Cl)ccc2c(=O)n1Cc1ccco1)Nc1ccc(S(=O)(=O)N2CCOCC2)cc1 | -16.4 | -4.6% | -75.1* | -15.4 | 1.7% | 0.4
CN1CCN(CCCOc2ccc(-c3ccccc3)cc2)CC1 | 10.0 | -1.6% | -90.2* | 51.7 | -2.6% | 0.2
CC(NC(=O)c1cc(F)ccc1F)c1nnc2n1CCN(Cc1ccco1)CC2 (stereo not drawn) | · | -7.1% | · | · | · | ·
CCOC(=O)C1(CCc2ccccc2)CCN(C2Cc3ccccc3C2)CC1 | 4.4 | -3.1% | -78.9* | ? | -2.9% | -0.9
CCOc1cc2nc(-c3ccc(OC)c(OC)c3)nc(NCCCN3CCOCC3)c2cc1OC | 13.4 | -3.0% | 7.7 | -92.9* | -10.3% | 0.5
OC(CN1CCN(C(c2ccccc2)c2ccccc2)CC1)c1ccc(Br)cc1 (stereo not drawn) | -14.6 | -7.2% | -103.9* | -103.1* | 0.4% | -0.4
COCCN(CC1CCCN(C2Cc3ccccc3C2)C1)C(=O)CCC(C)=O (stereo not drawn) | 1.2 | -0.1% | -15.7 | 36.1 | -2.9% | 0.7
COc1ccc(/C=C2/SC(=S)N(Cc3ccccc3)C2=O)cc1O | · | -8.0% | -4.3 | -6.3 | -1.9% | ·
COc1ccccc1C1=CC(=O)C[C@H](c2ccc(Cl)cc2)C1 | 65.7 | -1.4% | -17.2 | -9.4 | -5.7% | 3.9
Cc1ccc(N(CC(O)CN2CCCCC2)S(=O)(=O)c2ccccc2[N+](=O)[O-])cc1 (stereo not drawn) | -4.1 | -1.5% | -3.7 | 7.5 | -0.7% | -0.6
COCC(=O)Nc1cc(C(=O)NC2CCCc3ccccc32)c2c(c1)nc(-c1ccncc1)n2C (stereo not drawn) | · | -1.2% | · | · | · | ·
Cn1c(=O)c(C(=O)CCl)c(N)n(Cc2ccccc2)c1=O | -0.2 | -7.5% | -7.5 | -14.8 | -0.3% | -0.3
Cc1ccccc1NC(=O)N1CCN(C/C=C/c2ccccc2)CC1 | 11.3 | -4.6% | -85.6* | 26.2 | 2.2% | 0.3
COc1cc2c(cc1OC)C(c1ccc(-c3ccc(Cl)cc3Cl)o1)=NCC2 | 13.5 | -10.2% | -114.7* | -4.1 | 0.0% | 0.0
